# According to PubChem BioAssay AID431 (Sanford-Burnham Center for Chemical Genomics, 2006):
# About 1,100 (1.7%) of roughly 63,000 compounds were called active. What follows is part of a selection rich in actives, with near analogues and random picks from the rest. Entries with a potency or affinity are not part of this list. Unmarked numbers belong to inactive results.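 The calls were made as follows: active = compounds whose percent cytotoxicity in the single-dose primary screen, scaled between solvent and toxic-drug controls, exceeds 50; inactive = the rest.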
# Test: viability loss of HPDE-C7K cells – cell-based, fluorescence, HTS, primary screen (AID 431);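 also: 0% = DMSO solvent wells and 100% = doxorubicin-treated wells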
# Conditions: HPDE-C7K KRASV12 cells, Alamar Blue viability, 48 h; at 10 µM; active compounds read high
row,Compound,cytotoxicity
1,Oc1ccccc1-c1nc(NCc2ccco2)c2ccccc2n1,5.3%
2,CCn1c(SCC(=O)Nc2ccc3c(c2)c2ccccc2n3CC)nnc1-c1cnccn1,12.2%
3,O=C(NCC1CCCO1)c1csc2c1CCCCC2 (stereo unspecified),-11.1%
4,Cc1ccc(C(=O)NCCCC(=O)O)o1,-5%
5,O=C(c1ccccc1F)N1CCN(c2cccc(C(F)(F)F)c2)CC1,-5.2%
6,Cc1ccccc1Cc1c(C)nc2c(C(=O)N3CCN(Cc4ccc5c(c4)OCO5)CC3)cnn2c1C,-9.2%
7,Cc1ccccc1C(=O)N1CCN(c2ccc(NC(=O)c3ccco3)cc2Cl)CC1,14.5%
8,CCOC(=O)/C=C1\NC(C)(C)Cc2cc(OC)c(O)cc21,5.5%
9,CCCOc1ccccc1C1CC(=O)Nc2cc3c(cc21)OCCO3 (stereo unspecified),73.4% (active)
10,CCc1oc(C(=O)O)cc1CN(CC)CC,-3.6%
11,CCSc1nc2c(c(=O)[nH]c(=O)n2C)n1CC(O)COc1ccccc1C (stereo unspecified),-11.9%
12,Cc1ccnc(SCCn2c(N3CCC(C)CC3)nc3c2c(=O)[nH]c(=O)n3C)n1,5.9%
13,Cn1c(=O)[nH]c(=O)c2c1nc(N1CCOCC1)n2CC(O)COc1ccccc1 (stereo unspecified),-14.2%
14,NC(=O)c1cc2ccc(O)cc2oc1=NCc1ccccc1,4.1%
15,CON(C)c1nc(Oc2ccc(=O)[nH]n2)nc(N(C)C)n1,-15.6%
16,CCOC(=O)C1CCCN(CCC(C)c2ccccc2)C1 (stereo unspecified),20.5%
17,Cc1ccc(NC(=O)c2cnn(-c3ccccc3)c2NC(=O)c2ccco2)cc1C,-1.9%
18,N#Cc1c(NC(=O)CSc2nnnn2C2CCCCC2)sc2c1CCCC2,-26.1%
19,CCCCOC(=O)CSc1nc(N)c(C#N)c(-c2ccc(OCC)cc2)c1C#N,17%
20,Cc1oc(-c2cccc(Cl)c2)nc1CN1CCC(C(=O)N2CCN(c3ccccc3F)CC2)CC1,62% (active)
21,CCCCC(c1nnnn1CC1CCCO1)N1CCN(c2cc(Cl)ccc2C)CC1 (stereo unspecified),36.2%
22,CCOc1ccccc1CN(Cc1ccco1)S(=O)(=O)c1ccc(-n2cnnn2)c(OC)c1,53.2% (active)
23,CCOC(=O)CSc1nc2ccccc2c(=O)n1Cc1ccco1,-3%
24,CCN(CC)c1ccc(-c2nn3c(-c4cccnc4)nnc3s2)cc1,56.4% (active)
25,CN(C)c1ccc(C2C=C(c3ccc(Cl)cc3OC(F)F)Nc3ncnn32)cc1 (stereo unspecified),50.9% (active)
26,CC1(C)CC(n2c(NCCO)nc3c(c2=O)C2(CCCC2)Cc2ccccc2-3)CCO1 (stereo unspecified),64.4% (active)

row,Compound,cytotoxicity
1,c1ccc(-c2nc(-n3ccnc3)nc(-n3ccnc3)n2)cc1,19.8%
2,O=C(Cc1ccc(Cl)cc1)Nc1ccc(N2CCN(C(=O)c3ccco3)CC2)c(Cl)c1,21.6%
3,Cc1cc(C)c2[nH]c(=O)c(CN(Cc3ccco3)C(=O)C3CCCO3)cc2c1 (stereo unspecified),-35.5%
4,OC(CN1CCN(c2cccc(C(F)(F)F)c2)CC1)c1c[nH]c2ccccc12 (stereo unspecified),30.5%
5,Cc1ccc(Cn2c(CN3CC(C)OC(C)C3)nc3c2c(=O)n(C)c(=O)n3C)cc1 (stereo unspecified),-6.7%
6,O=C(CN1CCOCC1)NCc1ccccc1,-11.4%
7,COc1ccc(OC)c(S(=O)(=O)n2nc(-c3ccccc3)cc2N)c1,-10.9%
8,c1ccc(-c2cc(-c3nc(-c4ccccn4)no3)c3ccccc3n2)cc1,60.7% (active)
9,CCc1[nH]c(C)c(C(C)=O)c1C,65.5% (active)
10,CCOC(=O)Nc1ccc2c(c1)N(C(=O)CCN1CCOCC1)c1ccccc1S2,0.3%
11,COc1ccc(OC)c(-n2c(O)cnc2Nc2nc(C)cc(C)n2)c1,-6.2%
12,CCCn1nnnc1SCC(=O)c1ccc(NC(C)=O)cc1,-3.8%
13,COC(=O)c1ccc(CSc2nc3c(cnn3-c3ccc(C)c(C)c3)c(=O)[nH]2)o1,8%
14,COCCCN1C(=O)c2[nH]nc(-c3ccccc3O)c2C1c1cccc(Cl)c1 (stereo unspecified),18.6%
15,Cc1ccc(-c2nc(NCCN3CCOCC3)c3ccccc3n2)cc1,40.5%
16,c1ccc(-n2nnnc2Oc2cccc3cccnc23)cc1,-4.5%
17,COc1ccc(OC)c(Nc2nc(-c3cccs3)cs2)c1,54.9% (active)
18,CCCCOc1ccc(C(=O)OC2CC(C)N(C)CC2C)cc1 (stereo unspecified),81.6% (active)
19,COC(=O)c1ccc(OC(=O)c2ccccn2)cc1,-2%
20,Cc1cccc(CN2CCN(C(c3ccccc3)c3ccc(Cl)cc3)CC2)c1 (stereo unspecified),85.4% (active)
21,COC(=O)c1ccc(C(=O)OC)c(NC(=O)CSc2nc(-c3ccco3)cc(C(F)(F)F)n2)c1,-21.1%
22,COC(=O)c1ccc(NS(=O)(=O)c2ccc(OC)cc2)cc1,-10.3%
23,COc1ccc(C(=O)O)cc1F,2.5%
24,Oc1ccccc1-c1nc(N2CCN(Cc3ccccc3)CC2)c2ccccc2n1,13%
25,C=CCc1ccccc1OCC(O)CN1CCN(c2ccccc2OC)CC1 (stereo unspecified),6.9%
26,Cc1nc(SCC(=O)N2CCCc3ccccc32)c2oc3ccccc3c2n1,-19.9%

row,Compound,cytotoxicity
1,Cn1c(-c2ccc3c(c2)OCO3)cnc1NCc1ccc(Cl)cc1,62.3% (active)
2,CCN(CC)CCCN1C(=O)c2oc3ccccc3c(=O)c2C1c1cccc(OC)c1OC (stereo unspecified),-9.4%
3,Cc1cc(C)cc(-n2nnc(C(=O)NCc3ccc(Cl)cc3)c2N)c1,5.6%
4,Cc1cc(C(=O)N2CCN(c3ncccn3)CC2)c(C)o1,6.7%
5,CN1CCN(S(=O)C23CC4CC(CC(C4)C2)C3)CC1 (stereo unspecified),-18.9%
6,CC(C)N(Cc1nc(-c2ccc(Cl)cc2)no1)C(=O)CCCN1C(=O)c2ccccc2C1=O,3.9%
7,CS(=O)(=O)N1CCc2cc(C(=O)O)ccc21,8.3%
8,COc1ccccc1C(=O)Nc1nnc(-c2ccc(F)cc2)o1,-1.2%
9,O=C(c1ccco1)N1CCN(c2nc(C(F)(F)F)nc3c2nnn3Cc2ccccc2)CC1,-16.9%
10,CC1CCc2nc(NC(=O)CN3CCOCC3)sc2C1 (stereo unspecified),-3.7%
11,CC(C)c1nc(N2CCN(C(=O)c3ccco3)CC2)c2c3c(sc2n1)CCCC3,-14.3%
12,CCOC(=O)c1sc(NC(=O)c2ccco2)nc1-c1ccccc1,-7.2%
13,Cc1cccc(C)c1N(CC(=O)Nc1cccc(N(C)S(C)(=O)=O)c1)S(C)(=O)=O,-7.3%
14,CCOc1ccc(C(C)(N)C(=O)O)cc1 (stereo unspecified),5.7%
15,Cc1cccc(N2CCN(C(=O)c3cn(C)c(=O)c4c3c3ccccc3n4C)CC2)c1C,88.5% (active)
16,COc1cc(C2c3c(n[nH]c3C)C(=O)N2c2ccc(Br)cc2)ccc1O (stereo unspecified),37.4%
17,Cc1ccc(C(=O)N2CCN(c3cccc(Cl)c3)CC2)cc1C,27.4%
18,COC(=O)c1ccc2[nH]c(C)cc(=O)c2c1,-3.5%
19,COc1cc(C2Nc3cc(Cl)c(S(N)(=O)=O)cc3S(=O)(=O)N2)cc(OC)c1OC (stereo unspecified),-17.3%
20,Cc1cc(C)n2nc(-c3cccnc3)nc2n1,2.1%
21,Cc1ccc(NC(=O)CC2Nc3ccccc3NC2=O)cc1Cl (stereo unspecified),51.6% (active)
22,CC(C)c1ccc(OC(=O)NCCO)cc1,-6.6%
23,Oc1c(CN2CCCCC2)cc(COCc2ccccc2)c2cccnc12,2.2%
24,COc1cccc(N(CC(=O)NC(C)(C)C)C(=O)C2CSC(=O)C2)c1 (stereo unspecified),-24.1%
25,CCOC(=O)N1CCC(=C2c3ccc(Cl)cc3CCc3cccnc32)CC1,90.6% (active)
26,CCc1c(C)sc(NC(=O)c2cccs2)c1C(=O)OC(C)C,51.6% (active)

row,Compound,cytotoxicity
1,CCCCOc1ccc(/C(O)=C2/C(=O)C(=O)N(CCCOC)C2c2ccncc2)cc1C (stereo unspecified),-8.2%
2,CC(Oc1ccc(Cl)cc1Cl)C(=O)NCCCn1ccnc1 (stereo unspecified),2.8%
3,Cn1c(N2CCN(c3ccccn3)CC2)nc2c1c(=O)n(Cc1ccc(Cl)cc1)c(=O)n2C,70% (active)
4,O=C(c1ccco1)N1CCN(C(=O)N2c3ccccc3Sc3ccccc32)CC1,74.4% (active)
5,O=C(OCc1ccccc1Cl)c1ccc(-n2cnnc2)cc1,-8%
6,CCc1c(C)c(C#N)c2nc3ccccc3n2c1N(C)C,10.9%
7,COc1cc2c(=O)n(Cc3ccccc3)c(=O)n(CC(=O)NCc3ccco3)c2cc1OC,5.4%
8,CCOC(=O)N1CCC(NC(=O)C2CCC(CNS(=O)(=O)c3ccc(OC)cc3)CC2)CC1 (stereo unspecified),0.5%
9,COc1ccccc1-c1nc(C#N)c(N2CCc3ccccc3C2)o1,20.5%
10,Cc1cccc(-n2c(CNC(=O)c3ccc(S(=O)(=O)N4CCCC4)cc3)n[nH]c2=S)c1,-12%
11,Cc1ccc(-n2nnc3c(SCC(=O)NCc4ccco4)ncnc32)cc1,8.5%
12,Cc1cccc(NC(=O)c2cc3c(n(-c4ccccc4)c2=O)CCCC3=O)n1,20%
13,Cc1nc2c3c(-c4ccccc4)c(-c4ccccc4)oc3ncn2n1,1%
14,CC1=C(C(=O)OCC2CCCO2)C(c2ccncc2)C2=C(CCCC2=O)N1 (stereo unspecified),-3.4%
15,CC(=O)c1c(C)[nH]c(C(=O)N2CCCCCC2)c1C,-5.8%
16,Cn1cc(C(=O)NC2CCCCCCC2)c(=O)c2cc(S(=O)(=O)N3CCCC3)ccc21,-3.8%
17,Cc1c(NC(=O)c2ccc3c(c2)OCO3)cccc1-c1nc2ccccc2o1,-4.5%
18,CCOC(=O)c1cccc(NC(=O)CSc2nnc(COc3ccccc3)n2CC)c1,-20.1%
19,c1coc(-c2nn3c(-c4ccco4)nnc3s2)c1,-16.1%
20,CC1(N2CCOCC2)CC2(O)C(=[N+]1[O-])CCc1nonc12 (stereo unspecified),17.7%
21,CCCC1COC(Cn2cncn2)(c2ccc(C)cc2)O1 (stereo unspecified),-8.6%
22,C=C(C)COc1ccc(-c2nc(N)ncc2Oc2ccc(OC)cc2)c(O)c1,-0.9%
23,CCN(CC)c1ccc(NC(=O)c2ccccc2F)cc1,50.7% (active)
